Laboratory results from the supplement of paper PMC10849652.
Targets with a hit are over-represented here; the source holds about 8,800 in all. About 0.5% of all pairs of compound and target were hits.

What was measured:
Assay in all cases: log2 fold change, soluble protein after heating vs DMSO (PISA); higher = thermal stabilisation; K562 lysate, 10 uM; active = over 0.2 and 3.5 SD of the protein, either way, in both replicates (recomputed)
[1] = compound: C1=CC=C(C=C1)[C@H](COC2=CC3=C(C=C2)NC(=O)N3)NC(=O)C4=CC=CN(C4=O)CC5=CC(=C(C=C5)F)F
Procedure, shortened: (§1)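 Quantification was by TMTpro 16plex LC-MS/MS with equalised channel sums, applied to the supernatant after 21,000xg for 90 min. Samples were crude K562 extract at 1 mg/mL protein in PBS pH 7.4 with 1 mM MgCl2, treated with 10 μM compound for 30 min, heated for 3 min across 48°C-58°C, pooled and brought to 0.5% NP-40 at 4°C. Values are log-two fold changes in thermal stability relative to solvent controls, from duplicates.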

[2] = compound: CC1=C(SC2=C1C(=N[C@H](C3=NN=C(N32)C)CC(=O)N)C4=CC=C(C=C4)Cl)C
Procedure, shortened: as §1

[3] = compound: CC1=C2C(=CC=C1)N=C(N(C2=O)C3=CC=CC=C3C)CN4C=NC5=C(N=CN=C54)N
Procedure, shortened: as §1

[4] = compound: Cc1sc2c(c1C)C(c1ccc(Cl)cc1)=N[C@@H](CC(=O)OC(C)(C)C)c1nnc(C)n1-2
Procedure, shortened: as §1

[5] = compound: c1ccc([C@@H]2C[C@H]2NC2CCNCC2)cc1
Procedure, shortened: as §1

Measured: log2 fold change

KLC1 isoform 10 (UniProt Q07866)
inactive: [1] -0.094 | [2] -0.063

MON2 isoform 5 (UniProt Q7Z3U7)
inactive: [1] -0.014 | [2] 0.006 | [3] 0.005 | [4] 0.009 | [5] -0.013

LAGE3 (UniProt Q14657)
Chain of UniProt Q14657 (Q14657 whole entry, looked up): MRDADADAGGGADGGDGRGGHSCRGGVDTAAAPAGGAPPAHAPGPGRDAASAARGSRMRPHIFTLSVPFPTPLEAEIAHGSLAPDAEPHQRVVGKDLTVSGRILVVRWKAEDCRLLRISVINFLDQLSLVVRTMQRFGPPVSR
inactive: [1] 0.067 | [2] -0.058 | [3] -0.087 | [4] -0.044 | [5] 0.018

MINDY1 isoform 3 (UniProt Q8N5J2)
inactive: [1] 0.017 | [2] 0.061 | [3] -0.003 | [4] 0.028

L3HYPDH (UniProt Q96EM0)
inactive: [1] -0.022 | [2] 0.042 | [3] 0.003 | [4] -0.014 | [5] 0.01

LPCAT1 (UniProt Q8NF37)
Chain of UniProt Q8NF37 (Q8NF37 whole entry, looked up): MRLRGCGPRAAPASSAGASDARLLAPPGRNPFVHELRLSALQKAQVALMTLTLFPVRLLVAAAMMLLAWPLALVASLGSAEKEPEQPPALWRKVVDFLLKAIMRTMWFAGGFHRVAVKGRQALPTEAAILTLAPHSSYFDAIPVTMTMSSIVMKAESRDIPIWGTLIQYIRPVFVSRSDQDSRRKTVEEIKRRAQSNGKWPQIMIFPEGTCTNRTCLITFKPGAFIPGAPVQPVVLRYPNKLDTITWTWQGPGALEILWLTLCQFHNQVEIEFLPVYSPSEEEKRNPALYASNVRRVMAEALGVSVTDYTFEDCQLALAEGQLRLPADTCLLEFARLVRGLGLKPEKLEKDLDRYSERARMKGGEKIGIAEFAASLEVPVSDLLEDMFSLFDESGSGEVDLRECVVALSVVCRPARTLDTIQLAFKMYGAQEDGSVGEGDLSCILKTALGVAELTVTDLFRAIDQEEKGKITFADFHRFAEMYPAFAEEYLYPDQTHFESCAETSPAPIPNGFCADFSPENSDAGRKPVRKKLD
inactive: [1] -0.071 | [2] 0.056 | [3] 0.066 | [4] 0 | [5] -0.115

MAPK1 (UniProt P28482)
inactive: [1] 0.045 | [2] -0.006 | [3] -0.016 | [4] 0.039 | [5] 0.012

KLHL12 isoform 2 (UniProt Q53G59)
inactive: [1] 0.152 | [2] -0.049 | [3] -0.013 | [4] 0.161

KIF21A isoform 5 (UniProt Q7Z4S6)
inactive: [1] -0.023 | [2] 0.024 | [3] -0.003 | [4] 0.009 | [5] 0.118

MLXIP (UniProt Q9HAP2)
inactive: [1] -0.063 | [2] 0.005 | [3] 0.018 | [4] 0.031 | [5] -0.025

LAMP1 (UniProt P11279)
inactive: [1] -0.006 | [2] 0.008 | [3] 0.017 | [4] -0.125 | [5] -0.299

LARS2 (UniProt Q15031)
inactive: [1] -0.07 | [2] -0.072 | [3] -0.019 | [4] 0.066 | [5] 0.064

LYN (UniProt P07948)
Chain of UniProt P07948 (P07948 whole entry, looked up): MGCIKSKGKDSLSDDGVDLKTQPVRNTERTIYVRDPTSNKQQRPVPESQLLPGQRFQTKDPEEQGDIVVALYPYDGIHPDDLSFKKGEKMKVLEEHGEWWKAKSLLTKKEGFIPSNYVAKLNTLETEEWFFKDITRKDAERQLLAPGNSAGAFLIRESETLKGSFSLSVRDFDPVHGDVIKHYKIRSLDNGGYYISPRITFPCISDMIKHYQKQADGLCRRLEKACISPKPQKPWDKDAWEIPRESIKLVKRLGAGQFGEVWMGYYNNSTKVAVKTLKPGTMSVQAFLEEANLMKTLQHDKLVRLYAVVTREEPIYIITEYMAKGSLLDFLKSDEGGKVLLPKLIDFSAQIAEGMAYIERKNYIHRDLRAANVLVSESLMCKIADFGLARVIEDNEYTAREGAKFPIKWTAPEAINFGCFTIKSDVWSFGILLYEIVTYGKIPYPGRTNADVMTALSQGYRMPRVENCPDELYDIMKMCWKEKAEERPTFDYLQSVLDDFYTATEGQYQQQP
inactive: [1] -0.063 | [2] -0.103 | [3] -0.091 | [4] -0.032 | [5] 0.011

MAPK14 isoform 2 (UniProt Q16539)
Chain of UniProt Q16539 (Q16539 whole entry, looked up): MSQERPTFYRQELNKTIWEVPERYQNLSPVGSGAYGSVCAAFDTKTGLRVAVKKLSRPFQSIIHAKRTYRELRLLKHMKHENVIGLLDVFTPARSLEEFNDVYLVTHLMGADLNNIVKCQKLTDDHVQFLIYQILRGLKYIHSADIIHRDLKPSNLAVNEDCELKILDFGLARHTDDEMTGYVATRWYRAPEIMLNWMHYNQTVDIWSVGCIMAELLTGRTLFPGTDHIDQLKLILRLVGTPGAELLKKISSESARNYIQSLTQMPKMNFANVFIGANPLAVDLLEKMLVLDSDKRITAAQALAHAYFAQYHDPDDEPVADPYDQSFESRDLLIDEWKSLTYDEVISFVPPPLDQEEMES
inactive: [1] 0.008 | [2] -0.053 | [3] 0.014 | [4] -0.028 | [5] 0.154

MCMBP isoform 2 (UniProt Q9BTE3)
inactive: [1] 0.045 | [2] 0.02 | [3] 0.007 | [4] 0.018

MARF1 (UniProt Q9Y4F3)
inactive: [1] -0.052 | [2] 0.013 | [3] 0.175 | [4] 0.024 | [5] -0.023

KLHL36 (UniProt Q8N4N3)
Chain of UniProt Q8N4N3 (Q8N4N3 whole entry, looked up): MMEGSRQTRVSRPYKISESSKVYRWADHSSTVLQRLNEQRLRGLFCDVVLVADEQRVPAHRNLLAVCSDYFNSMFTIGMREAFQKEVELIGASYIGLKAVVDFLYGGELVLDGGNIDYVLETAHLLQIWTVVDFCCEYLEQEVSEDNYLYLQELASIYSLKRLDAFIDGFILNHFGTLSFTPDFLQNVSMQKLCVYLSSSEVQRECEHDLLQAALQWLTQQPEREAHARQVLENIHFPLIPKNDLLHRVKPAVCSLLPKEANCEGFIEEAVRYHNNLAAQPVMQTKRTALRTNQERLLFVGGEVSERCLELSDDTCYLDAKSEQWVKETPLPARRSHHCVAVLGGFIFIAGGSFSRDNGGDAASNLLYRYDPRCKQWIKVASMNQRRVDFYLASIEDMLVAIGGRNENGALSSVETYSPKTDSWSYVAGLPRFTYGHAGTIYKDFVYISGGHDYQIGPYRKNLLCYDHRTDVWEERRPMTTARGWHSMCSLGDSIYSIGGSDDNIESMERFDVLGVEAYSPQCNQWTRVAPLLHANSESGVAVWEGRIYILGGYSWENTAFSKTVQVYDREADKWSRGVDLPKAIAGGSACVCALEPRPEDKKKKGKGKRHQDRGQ
inactive: [1] -0.072 | [2] -0.086 | [3] -0.018 | [4] -0.011 | [5] 0.074

MINK1 (UniProt Q8N4C8)
inactive: [1] 0.069 | [2] 0.092 | [3] -0.149 | [4] -0.066 | [5] 0.086

LZTS1 (UniProt Q9Y250)
inactive: [1] -0.082 | [2] 0.049 | [3] 0.065 | [4] -0.628 | [5] 0.324

MAPK8 isoform 3 (UniProt P45983)
inactive: [1] -0.01 | [2] 0.03 | [3] 0.004 | [4] 0.071 | [5] -0.026

MARK3 (UniProt P27448)
inactive: [1] 0.02 | [2] 0.069 | [3] 0.118 | [4] -0.06 | [5] 0.053

MRPL12 (UniProt P52815)
inactive: [1] -0.084 | [2] 0.015 | [3] -0.022 | [4] 0.027 | [5] 0.047

KIF15 (UniProt Q9NS87)
inactive: [1] -0.008 | [2] -0.003 | [3] 0.021 | [4] -0.02 | [5] 0.013

MAP2K7 isoform 4 (UniProt O14733)
inactive: [1] -0.072 | [2] -0.261 | [3] -0.038 | [4] 0.066 | [5] 0.079

LYSMD3 (UniProt Q7Z3D4)
inactive: [1] 0.031 | [2] 0.063 | [3] 0.062 | [4] -0.096 | [5] -0.084

KRR1 (UniProt Q13601)
inactive: [1] 0.019 | [2] -0.017 | [3] 0.005 | [4] 0.062 | [5] 0.035

MECR (UniProt Q9BV79)
inactive: [1] -0.001 | [2] 0.013 | [3] 0.047 | [4] -0.048 | [5] 0.005

LBR (UniProt Q14739)
inactive: [1] -0.018 | [2] 0.045 | [3] 0.04 | [4] 0.007 | [5] 0.117

MGST3 (UniProt O14880)
inactive: [1] 0.003 | [2] -0.033 | [3] -0.008 | [4] -0.072 | [5] 0.056

KLC1 isoform 6 (UniProt Q07866)
inactive: [1] 0.001 | [2] 0.014 | [3] 0.027 | [4] 0.001 | [5] 0.033

LYAR (UniProt Q9NX58)
inactive: [1] 0.051 | [2] 0.015 | [3] -0.006 | [4] 0.031 | [5] 0.11

MPI (UniProt P34949)
inactive: [1] 0.023 | [2] -0.014 | [3] 0.033 | [4] -0.023 | [5] 0.083

MAPK12 (UniProt P53778)
Chain of UniProt P53778 (P53778 whole entry, looked up): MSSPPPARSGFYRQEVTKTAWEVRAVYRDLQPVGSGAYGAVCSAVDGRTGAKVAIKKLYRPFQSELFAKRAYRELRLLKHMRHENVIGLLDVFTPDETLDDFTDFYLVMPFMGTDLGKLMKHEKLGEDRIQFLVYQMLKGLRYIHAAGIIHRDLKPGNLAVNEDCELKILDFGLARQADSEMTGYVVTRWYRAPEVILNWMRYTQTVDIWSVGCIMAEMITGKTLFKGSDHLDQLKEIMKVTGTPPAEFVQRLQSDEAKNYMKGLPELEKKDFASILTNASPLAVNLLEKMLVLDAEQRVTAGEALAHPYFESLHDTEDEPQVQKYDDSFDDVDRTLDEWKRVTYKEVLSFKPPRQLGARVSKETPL
inactive: [1] 0.029 | [2] 0.068 | [3] -0.015 | [4] -0.002 | [5] 0.307

MAP4 isoform 5 (UniProt P27816)
inactive: [1] -0.065 | [2] 0.099 | [3] 0.163 | [4] 0.181

MMS22L (UniProt Q6ZRQ5)
inactive: [1] -0.062 | [2] -0.027 | [3] -0.038 | [4] 0.07 | [5] 0.11

LIMK2 isoform 3 (UniProt P53671)
inactive: [1] -0.022 | [2] -0.123 | [3] 0.038 | [4] 0.005 | [5] -0.132

MIPEP (UniProt Q99797)
inactive: [1] 0.015 | [2] -0.019 | [3] 0.052 | [4] 0.028 | [5] -0.008

KRIT1 (UniProt O00522)
inactive: [1] -0.026 | [2] -0.041 | [3] 0.099 | [4] -0.082

KIF2C (UniProt Q99661)
Chain of UniProt Q99661 (Q99661 whole entry, looked up): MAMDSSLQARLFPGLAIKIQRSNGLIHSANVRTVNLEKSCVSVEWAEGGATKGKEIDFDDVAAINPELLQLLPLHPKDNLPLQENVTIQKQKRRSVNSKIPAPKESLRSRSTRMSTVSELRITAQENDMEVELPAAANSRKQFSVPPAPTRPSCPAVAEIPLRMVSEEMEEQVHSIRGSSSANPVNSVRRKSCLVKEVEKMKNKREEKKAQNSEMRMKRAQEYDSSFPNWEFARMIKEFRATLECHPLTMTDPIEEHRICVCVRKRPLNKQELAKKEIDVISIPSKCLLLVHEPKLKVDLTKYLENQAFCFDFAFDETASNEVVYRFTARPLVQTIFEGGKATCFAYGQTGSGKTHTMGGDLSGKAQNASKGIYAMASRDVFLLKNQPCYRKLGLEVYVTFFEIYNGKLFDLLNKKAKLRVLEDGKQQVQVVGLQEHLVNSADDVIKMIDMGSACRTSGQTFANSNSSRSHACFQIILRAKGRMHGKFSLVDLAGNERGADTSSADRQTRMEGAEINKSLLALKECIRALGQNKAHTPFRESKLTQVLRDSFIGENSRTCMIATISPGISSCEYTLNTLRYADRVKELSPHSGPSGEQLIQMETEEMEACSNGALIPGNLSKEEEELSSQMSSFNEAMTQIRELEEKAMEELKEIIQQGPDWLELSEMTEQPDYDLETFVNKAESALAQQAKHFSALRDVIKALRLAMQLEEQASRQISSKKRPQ
inactive: [1] -0.022 | [2] -0.023 | [3] -0.009 | [4] 0.052 | [5] 0.032

MAPK14 (UniProt Q16539)
inactive: [1] 0.007 | [2] 0.024 | [3] 0.034 | [4] -0.04 | [5] -0.015

MICB, A0A140T979
inactive: [1] 0.028 | [2] -0.012 | [3] -0.003 | [4] 0.026 | [5] 0.019

KNOP1 (UniProt Q1ED39)
inactive: [1] 0.078 | [2] 0.029 | [3] 0.177 | [4] -0.162 | [5] 0.032

MLST8 (UniProt Q9BVC4)
Chain of UniProt Q9BVC4 (Q9BVC4 whole entry, looked up): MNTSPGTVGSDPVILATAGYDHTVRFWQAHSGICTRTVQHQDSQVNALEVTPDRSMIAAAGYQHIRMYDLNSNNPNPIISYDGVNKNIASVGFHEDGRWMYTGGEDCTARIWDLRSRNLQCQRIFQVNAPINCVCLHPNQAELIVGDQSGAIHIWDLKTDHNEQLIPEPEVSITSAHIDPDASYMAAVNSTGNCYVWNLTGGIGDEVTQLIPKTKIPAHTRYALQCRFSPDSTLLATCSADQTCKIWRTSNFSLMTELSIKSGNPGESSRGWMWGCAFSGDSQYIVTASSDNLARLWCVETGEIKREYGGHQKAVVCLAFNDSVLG
inactive: [1] -0.038 | [2] 0.037 | [3] -0.051 | [4] 0.001 | [5] 0.011

MAPKAPK5 (UniProt Q8IW41)
inactive: [1] 0.034 | [2] 0.027 | [3] 0.014 | [4] 0.013 | [5] 0.01

KLC2 (UniProt Q9H0B6)
inactive: [1] -0.032 | [2] 0.016 | [3] 0.029 | [4] 0.003 | [5] 0.122

MAP4K4 isoform 3 (UniProt O95819)
inactive: [1] 0.022 | [2] 0.029 | [3] 0.015 | [4] -0.021 | [5] 0.083

MRPL35 (UniProt Q9NZE8)
inactive: [1] -0.028 | [2] -0.002 | [3] 0.331 | [4] -0.04 | [5] 0

MICU1 isoform 3 (UniProt Q9BPX6)
Chain of UniProt Q9BPX6 (Q9BPX6 whole entry, looked up): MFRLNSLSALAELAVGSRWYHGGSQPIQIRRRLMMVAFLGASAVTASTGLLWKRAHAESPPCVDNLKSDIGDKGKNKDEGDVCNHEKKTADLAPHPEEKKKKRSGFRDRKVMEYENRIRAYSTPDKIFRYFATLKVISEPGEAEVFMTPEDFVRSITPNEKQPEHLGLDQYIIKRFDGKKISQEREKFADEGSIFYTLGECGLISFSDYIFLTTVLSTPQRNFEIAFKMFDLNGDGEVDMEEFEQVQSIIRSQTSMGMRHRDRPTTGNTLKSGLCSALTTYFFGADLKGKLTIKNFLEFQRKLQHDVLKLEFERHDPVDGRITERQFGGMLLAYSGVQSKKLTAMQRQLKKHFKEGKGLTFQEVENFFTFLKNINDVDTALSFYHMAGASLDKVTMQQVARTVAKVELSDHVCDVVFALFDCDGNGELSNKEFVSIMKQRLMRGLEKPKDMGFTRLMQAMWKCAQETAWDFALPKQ
inactive: [1] -0.018 | [2] 0.027 | [3] -0.035 | [4] -0.043 | [5] 0.196

MED17 (UniProt Q9NVC6)
inactive: [1] 0.009 | [2] 0.021 | [3] 0.016 | [4] 0.021 | [5] 0.02

MAP4K5 (UniProt Q9Y4K4)
Chain of UniProt Q9Y4K4 (Q9Y4K4 whole entry, looked up): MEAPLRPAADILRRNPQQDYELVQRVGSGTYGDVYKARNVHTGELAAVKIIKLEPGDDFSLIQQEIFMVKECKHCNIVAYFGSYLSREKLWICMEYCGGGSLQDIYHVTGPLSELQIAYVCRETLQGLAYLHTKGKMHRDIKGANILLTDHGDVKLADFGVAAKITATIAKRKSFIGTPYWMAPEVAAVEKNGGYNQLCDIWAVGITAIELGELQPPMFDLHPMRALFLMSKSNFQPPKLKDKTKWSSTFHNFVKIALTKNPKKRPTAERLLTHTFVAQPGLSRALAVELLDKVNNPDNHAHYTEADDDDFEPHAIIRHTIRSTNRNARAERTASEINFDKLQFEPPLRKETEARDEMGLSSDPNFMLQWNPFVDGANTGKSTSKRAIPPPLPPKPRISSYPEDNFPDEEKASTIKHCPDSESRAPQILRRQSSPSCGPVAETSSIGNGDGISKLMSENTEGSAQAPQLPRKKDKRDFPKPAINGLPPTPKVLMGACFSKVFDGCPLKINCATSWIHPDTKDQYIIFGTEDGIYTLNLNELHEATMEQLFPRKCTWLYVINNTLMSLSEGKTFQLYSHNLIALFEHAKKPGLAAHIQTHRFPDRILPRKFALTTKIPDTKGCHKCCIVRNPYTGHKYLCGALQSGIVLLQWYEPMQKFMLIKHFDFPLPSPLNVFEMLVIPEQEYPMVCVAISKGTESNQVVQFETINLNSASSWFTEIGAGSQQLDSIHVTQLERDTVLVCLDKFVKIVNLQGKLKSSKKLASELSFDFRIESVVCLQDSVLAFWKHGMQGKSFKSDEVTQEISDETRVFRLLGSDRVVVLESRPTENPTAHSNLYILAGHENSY
inactive: [1] 0.069 | [2] 0.063 | [3] -0.079 | [4] -0.022 | [5] -0.1

MAD2L1BP isoform 3 (UniProt Q15013)
inactive: [1] 0.003 | [2] 0.005 | [3] -0.013 | [4] -0.01 | [5] -0.006

MCMBP (UniProt Q9BTE3)
inactive: [1] -0.016 | [2] 0.035 | [3] 0.019 | [4] -0.013 | [5] 0.057

MED16 (UniProt Q9Y2X0)
inactive: [1] 0.019 | [2] 0.022 | [3] 0.029 | [4] 0.001 | [5] 0.087
